According to PubChem BioAssay (EPA / NIEHS):
“And” between values parts separate entries of the source, which are not always exact repeats. Equal entries are not always repeated. Some compounds were tested as several samples or in several runs, with calls that do not always agree. The source made the active and inactive calls. Rule for the calls: active = hit-call score of the fitted dose curve at least 0.9, where 1 is the maximum; inactive = score below 0.9.

Assays:
[1] = BSK_CASM3C_SRB: Viability Assessment in the BioMAP Diversity Plus: CASM3C Assay (AID 2283050); details: primary human coronary artery smooth muscle cells;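 note: total protein by SRB staining as cytotoxicity measure in parallel cultures; cells exposed to compound for 24 h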
[2] = read-out: Thrombomodulin, THBD (gene 7056); assay: BSK_CASM3C_Thrombomodulin: BioMAP Diversity Plus: CASM3C Assay for Thrombomodulin Biomarker Activity (AID 2283051); details: primary human coronary artery smooth muscle cells; actives raise or lower the signal;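 note: thrombomodulin protein level measured by ELISA 24 h after dosing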
[3] = read-out: Tissue Factor, F3 (gene 2152); assay: BSK_CASM3C_TissueFactor: BioMAP Diversity Plus: CASM3C Assay for Tissue Factor Biomarker Activity (AID 2283052); details: primary human coronary artery smooth muscle cells; actives raise or lower the signal;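 note: cell surface tissue factor protein level read by ELISA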
[4] = read-out: Interferon-gamma inducible Protein 10 (IP10), CXCL10 (gene 3627); assay: BSK_hDFCGF_IP10: BioMAP Diversity Plus: hDFCGF Assay for Interferon-gamma inducible Protein 10 (IP10) Biomarker Activity (AID 2283053); details: primary human foreskin fibroblasts; actives raise or lower the signal
In short: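 Chemical-treated human skin fibroblasts (primary) were sampled at 24 h for IP-10 by ELISA. Both increases and decreases relative to DMSO were scored.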

[5] = read-out: Urokinase-type plasminogen activator receptor (uPAR), PLAUR (gene 5329); assay: BSK_CASM3C_uPAR: BioMAP Diversity Plus: CASM3C Assay for Urokinase-type plasminogen activator receptor (uPAR) Biomarker Activity (AID 2283054); details: primary human coronary artery smooth muscle cells; actives raise or lower the signal;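 note: cell-surface uPAR protein level quantified by ELISA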
[6] = read-out: Vascular cell adhesion molecule 1 (VCAM1), VCAM1 (gene 7412); assay: BSK_CASM3C_VCAM1: BioMAP Diversity Plus: CASM3C Assay for Vascular cell adhesion molecule 1 (VCAM1) Biomarker Activity (AID 2283055); details: primary human coronary artery smooth muscle cells; actives raise or lower the signal;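 note: VCAM-1 protein level quantified by ELISA on the cells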
[7] = read-out: Collagen III, COL3A1 (gene 1281); assay: BSK_hDFCGF_CollagenIII: BioMAP Diversity Plus: hDFCGF Assay for Collagen III Biomarker Activity (AID 2283056); details: primary human foreskin fibroblasts; actives raise or lower the signal
In short: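 ELISA readout of Collagen III in human dermal (foreskin) fibroblasts, taken 24 h post-treatment. Gain or loss relative to DMSO vehicle fitted in both directions.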

[8] = read-out: Epidermal growth factor receptor (EGFR), EGFR (gene 1956); assay: BSK_hDFCGF_EGFR: BioMAP Diversity Plus: hDFCGF Assay for Epidermal growth factor receptor (EGFR) Biomarker Activity (AID 2283057); details: primary human foreskin fibroblasts; actives raise or lower the signal
In short: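 Cell-based multiplexed assay in primary human foreskin fibroblasts. EGFR is read by ELISA 24 h after treatment and compared with DMSO controls.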

[9] = read-out: Interleukin-8 (IL8), CXCL8 (gene 3576); assay: BSK_hDFCGF_IL8: BioMAP Diversity Plus: hDFCGF Assay for Interleukin-8 (IL8) Biomarker Activity (AID 2283058); details: primary human foreskin fibroblasts; actives raise or lower the signal
In short: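 IL-8 levels read by ELISA at 24 hours after dosing human skin fibroblast cultures. Parallel SRB staining assessed overt cytotoxicity, and gain or loss of signal was fitted against DMSO control.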

[10] = BSK_hDFCGF_Proliferation: Cell Proliferation Assessment in the BioMAP Diversity Plus: hDFCGF Assay (AID 2283059); details: primary human foreskin fibroblasts;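 note: curves fitted for both rise and fall of signal versus DMSO baseline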
In short: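 This proliferation readout used SRB total-protein staining of human foreskin fibroblasts […], normalized to DMSO with bidirectional curve fitting.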

[11] = read-out: Macrophage colony-stimulating factor (MCSF), CSF1 (gene 1435); assay: BSK_hDFCGF_MCSF: BioMAP Diversity Plus: hDFCGF Assay for Macrophage colony-stimulating factor (MCSF) Biomarker Activity (AID 2283060); details: primary human foreskin fibroblasts; actives raise or lower the signal
In short: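 M-CSF levels read by ELISA at 24 h post-dosing in human skin fibroblasts. Parallel cultures stained with SRB assessed cytotoxicity at the same time point; response fitted in both directions against the DMSO baseline.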

[12] = BSK_hDFCGF_SRB: Viability Assessment in the BioMAP Diversity Plus: hDFCGF Assay (AID 2283061); details: primary human foreskin fibroblasts;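 note: cells exposed to compound for 24 h before the read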
In short: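 Viability was read as total protein: after 10% TCA fixation, wells were stained with 0.1% sulforhodamine B and read at 560 nm. Primary human foreskin fibroblasts were dosed for 24 h, with bidirectional fitting versus DMSO.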

[13] = read-out: TIMP metallopeptidase inhibitor 1 (TIMP1), TIMP1 (gene 7076); assay: BSK_hDFCGF_TIMP1: BioMAP Diversity Plus: hDFCGF Assay for TIMP metallopeptidase inhibitor 1 (TIMP1) Biomarker Activity (AID 2283062); details: primary human foreskin fibroblasts; actives raise or lower the signal
In short: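 TIMP-1 measured by ELISA 24 h after chemical dosing of primary human skin fibroblasts, with gain or loss fitted relative to DMSO. Parallel SRB staining (560 nm) monitored overt cytotoxicity.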

[14] = read-out: Monokine induced gamma interferon (MIG), CXCL9 (gene 4283); assay: BSK_hDFCGF_MIG: BioMAP Diversity Plus: hDFCGF Assay for Monokine induced gamma interferon (MIG) Biomarker Activity (AID 2283063); details: primary human foreskin fibroblasts; actives raise or lower the signal
In short: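 Human primary foreskin fibroblasts in the hDFCGF system, exposed to test chemical for 24 h; MIG measured by ELISA. Bidirectional curve fitting against DMSO negative control as activity baseline.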

[15] = read-out: Matrix Metallopeptidase 1 (MMP1), MMP1 (gene 4312); assay: BSK_hDFCGF_MMP1: BioMAP Diversity Plus: hDFCGF Assay for Matrix Metallopeptidase 1 (MMP1) Biomarker Activity (AID 2283064); details: primary human foreskin fibroblasts; actives raise or lower the signal
In short: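 ELISA read-out of MMP1 from human foreskin fibroblasts (primary skin cells), 24 h post-dose. Gain or loss of signal was fitted bidirectionally versus DMSO negative control; cytotoxicity was checked by SRB in parallel cultures.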

[16] = read-out: Vascular cell adhesion molecule 1 (VCAM1), VCAM1 (gene 7412); assay: BSK_hDFCGF_VCAM1: BioMAP Diversity Plus: hDFCGF Assay for Vascular cell adhesion molecule 1 (VCAM1) Biomarker Activity (AID 2283065); details: primary human foreskin fibroblasts; actives raise or lower the signal;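 for AC50: VCAM-1 protein level quantified by ELISA after 24 h chemical exposure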
In short: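 ELISA readout of VCAM-1 on human dermal fibroblast primary cultures, 24 h after chemical exposure. Gain or loss of signal fitted in both directions against DMSO baseline.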

[17] = read-out: Plasminogen activator inhibitor-1 (PAI1), SERPINE1 (gene 5054); assay: BSK_hDFCGF_PAI1: BioMAP Diversity Plus: hDFCGF Assay for Plasminogen activator inhibitor-1 (PAI1) Biomarker Activity (AID 2283066); details: primary human foreskin fibroblasts; actives raise or lower the signal
In short: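 Human skin fibroblast cultures receive chemical for 24 h before PAI-1 is measured by ELISA; signal changes are fitted bidirectionally against DMSO-treated wells.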

[18] = read-out: Intercellular Adhesion Molecule 1 (ICAM1), ICAM1 (gene 3383); assay: BSK_KF3CT_ICAM1: BioMAP Diversity Plus: KF3CT Assay for Intercellular Adhesion Molecule 1 (ICAM1) Biomarker Activity (AID 2283067); details: primary human keratinocytes with fibroblasts; actives raise or lower the signal
In short: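 Cell-surface ICAM-1 was measured by ELISA 24 h after dosing primary human skin keratinocytes co-cultured with fibroblasts. Parallel SRB staining tracked overt cytotoxicity. Gain or loss of signal was fitted relative to DMSO.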

[19] = read-out: Interferon-gamma inducible Protein 10 (IP10), CXCL10 (gene 3627); assay: BSK_KF3CT_IP10: BioMAP Diversity Plus: KF3CT Assay for Interferon-gamma inducible Protein 10 (IP10) Biomarker Activity (AID 2283068); details: primary human keratinocytes with fibroblasts; actives raise or lower the signal
In short: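 Signal is secreted/surface IP-10 by ELISA in a human primary skin co-culture of keratinocytes and foreskin fibroblasts, taken 24 h post-dosing; DMSO served as negative control.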

[20] = BSK_KF3CT_SRB: Viability Assessment in the BioMAP Diversity Plus: KF3CT Assay (AID 2283069); details: primary human keratinocytes with fibroblasts;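 note: total protein by sulforhodamine B staining as a cytotoxicity measure; read 24 h after compound addition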
In short: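 SRB read-out at 560 nm (0.1% stain, TCA-fixed cells) gauges overt cytotoxicity in a human skin keratinocyte–fibroblast co-culture 24 h post-dosing. Signal change was fitted bidirectionally relative to DMSO control.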

Measured: AC50

O=S(=O)(O)C(F)(F)C(F)(F)C(F)(F)C(F)(F)F
inactive: all assays above

O=NN(c1ccccc1)c1ccccc1
active: [2] 4.46 µM
not listed: [19]
inactive: all other assays above

C=CC(=O)NCNC(=O)C=C
not listed: [19]
inactive: all other assays above

Oc1c(Cl)c(Cl)c(Cl)c(Cl)c1Cl
active: [1] 29.6 µM | [3] 34.9 µM | [5] 20 µM | [6] 20 µM | [7] 2.34 µM and 2.57 µM | [10] 3.11 µM and 8.24 µM | [11] 6.44 µM | [12] 7.08 µM and 12.4 µM | [13] 13.7 µM | [14] 4.29 µM | [15] 33.1 µM | [16] 10.2 µM and 4.61 µM | [17] 10.2 µM and 9.72 µM | [18] 10.2 µM and 16.6 µM | [19] 12.9 µM and 20 µM | [20] 6.37 µM
inactive: [1] | [2] | [3] | [5] | [8] | [9] | [11] | [13] | [15] | [20]

CCCN(CCC)N=O
not listed: [4]
inactive: all other assays above

CCOP(=S)(OCC)SCSC(C)(C)C
not listed: [19]
inactive: all other assays above

ClC(Cl)=C(c1ccc(Cl)cc1)c1ccc(Cl)cc1
inactive: [1] | [3] | [5] | [6] | [8]
active: [2] 20 µM | [4] 26.4 µM | [7] 24.5 µM | [9] 30 µM | [10] 5.36 µM | [11] 20 µM | [12] 18.2 µM | [13] 30 µM | [14] 27.8 µM | [15] 31.6 µM | [16] 14.1 µM | [17] 16.6 µM | [18] 20 µM | [20] 27.9 µM

c1ccc(-c2ccccc2)cc1
inactive: all assays above

Cc1ccccc1CO[C@@H]1C[C@@]2(C(C)C)CC[C@]1(C)O2
not listed: [4]
inactive: all other assays above

Sc1ccccc1
not listed: [19]
inactive: all other assays above

CN(C)c1nc(=O)n(C2CCCCC2)c(=O)n1C
not listed: [4] | [19]
inactive: all other assays above
